This is an account of results in PubChem BioAssay.

Each structure is given as a SMILES string. For part of these data: Potency and affinity values are given separately. Active and inactive are the calls of the source.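 Rule for the calls, unless noted: active = fitted half-maximal concentration within the tested range, moderate curve steepness, significant signal drop, and little compound fluorescence or bead-linkage interference; inactive = the rest.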

Test [1] addresses Cell division control protein 42 homolog (Homo sapiens) (UniProt P60953). In words: inhibition of fluorescent GTP binding to constitutively active Cdc42 – biochemical, multiplex bead flow cytometry, Bodipy-FL-GTP, dose response (AID 1333;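 active = fitted half-maximal concentration within the tested dose range, moderate curve steepness, a statistically real signal drop, and little compound fluorescence or tag-binding interference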).
For test [2] the target is unchanged. In words: inhibition of fluorescent GTP binding to wildtype Cdc42 – biochemical, multiplex bead flow cytometry, Bodipy-FL-GTP, dose response (AID 1334). The conditions noted are these: bead-based flow cytometry, Bodipy-FL-GTP binding to GST-Cdc42; at 100 µM (top of the series) unless noted. For orientation: In flow cytometry, cells or beads pass a laser one at a time.

In test [3] the target is GTPase HRas (Homo sapiens) (UniProt P01112). The test can be described thus: Ras wt fluorescent GTP loading blockade – biochemical, wildtype, multiplex bead flow cytometry, dose response (AID 1335;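 active = fitted half-maximal concentration within 10 nM to 100 µM, steepness 0.5 to 2, significant signal drop, low assay interference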). Particulars: bead-based flow cytometry, Bodipy-GTP binding to GST-Ras; at 100 µM (top of the series) unless noted.
Chain of GTPase HRas (Homo sapiens) (P01112 whole entry, looked up): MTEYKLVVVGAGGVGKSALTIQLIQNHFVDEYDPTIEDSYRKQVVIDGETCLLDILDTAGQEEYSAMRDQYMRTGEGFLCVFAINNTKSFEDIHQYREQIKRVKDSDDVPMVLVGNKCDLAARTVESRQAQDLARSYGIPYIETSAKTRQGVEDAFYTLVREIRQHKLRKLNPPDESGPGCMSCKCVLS
Test [4] relates to Ras-related protein Rab-7a (dog), GTP binding. The test can be described thus: blockers of fluorescent GTP binding to Rab7 – biochemical, wildtype, multiplex bead flow cytometry, dose response (AID 1336; call rule not given here).
The target in test [5] is Ras-related C3 botulinum toxin substrate 1 (Homo sapiens) (UniProt P63000). The test can be described thus: inhibition of wildtype Rac1 nucleotide loading – biochemical, multiplex bead flow cytometry, dose response (AID 1340;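 active = dose curve with midpoint inside tested range, moderate steepness, plateau gap beyond fit error, low compound glow and bead-link interference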). Particulars: GST-Rac1 beads, Bodipy-FL-GTP binding; at 100 µM (top of the series) unless noted.
In test [6] the target is GTPase HRas (Homo sapiens) (UniProt P01112). In words: blockade of GTP loading onto mutant Ras – biochemical, activated mutant, multiplex bead flow cytometry, dose response (AID 1341;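 active = dose-response curve with midpoint inside the tested range, moderate steepness, significant amplitude and little compound fluorescence or bead-attachment interference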;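 note: GST-tagged constitutively activated Ras mutant immobilized on beads and multiplexed with other GTPases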).

Chain of Cell division control protein 42 homolog (Homo sapiens) (P60953 whole entry, looked up): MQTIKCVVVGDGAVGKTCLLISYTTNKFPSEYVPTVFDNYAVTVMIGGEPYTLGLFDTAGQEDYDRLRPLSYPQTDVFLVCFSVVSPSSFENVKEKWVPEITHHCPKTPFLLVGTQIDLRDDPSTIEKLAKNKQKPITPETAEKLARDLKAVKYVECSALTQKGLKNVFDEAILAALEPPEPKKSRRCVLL

For the compound `Cc1ccc(S(=O)(=O)c2cc3c(=O)n4ccccc4nc3n(C)c2=N)cc1`, the outcome in test [1], in test [4] and in test [6] was inactive. This compound also gave a fluorescence, percent of control (lower = inhibition) in test [2] of 31.2%. For the same compound, in test [3], the GTP binding, percent of control stood at 65.8%. Besides, in test [5], the GTP binding signal, raw median fluorescence (lower = inhibition) (MCF (arbitrary fluorescence units)) was determined as 158.

`COc1ccc(S(=O)(=O)N2CCN(CC(=O)Nc3cc(C(F)(F)F)ccc3Cl)CC2)cc1`: the compound was classed as inactive in test [1], in test [4] and in test [6]. Further, in test [2], the fluorescence, percent of control (lower = inhibition) stood at 84.2%. For the same compound, the GTP binding, percent of control in test [3] was found to be 153%. Also, the GTP binding signal, raw median fluorescence (lower = inhibition) (MCF (arbitrary fluorescence units)) in test [5] was determined as 182.

`CC(=O)Nc1cccc(C#CC(=O)c2ccc([N+](=O)[O-])cc2)c1`: the call in test [1], in test [4] and in test [6] was inactive. The same compound came in with a fluorescence, percent of control (lower = inhibition) in test [2] of 39.8%. The GTP binding, percent of control in test [3] was determined as 178%. This compound also returned a GTP binding signal, raw median fluorescence (lower = inhibition) (MCF (arbitrary fluorescence units)) in test [5] of 104.

With `CC(=O)NC1CC2CCCC(C1)N2C(=O)Nc1ccccc1` (stereo not given), the call in test [1], in test [4] and in test [6] was inactive. The fluorescence, percent of control (lower = inhibition) in test [2] came to 88.1%. The compound also returned a GTP binding, percent of control in test [3] of 152%. This compound also showed a GTP binding signal, raw median fluorescence (lower = inhibition) (MCF (arbitrary fluorescence units)) in test [5] of 217.

As for `CN(C)CCN(C(=O)c1ccc(N2C(=O)CCC2=O)cc1)c1nc2cc3c(cc2s1)OCO3`, the result in test [1], in test [4] and in test [6] was inactive. For the same compound, the fluorescence, percent of control (lower = inhibition) in test [2] was 35.7%. This compound also returned a GTP binding, percent of control in test [3] of 79.3%. In test [5], this compound displayed a GTP binding signal, raw median fluorescence (lower = inhibition) (MCF (arbitrary fluorescence units)) of 261.

In the case of `COc1ccccc1OCCn1cc(C(=O)O)c2cccc(C)c21`, the compound was classed as inactive in test [1], in test [4] and in test [6]. The same compound displayed a fluorescence, percent of control (lower = inhibition) in test [2] of 50.6%. In test [3], this compound returned a GTP binding, percent of control of 200%. The compound further yielded a GTP binding signal, raw median fluorescence (lower = inhibition) (MCF (arbitrary fluorescence units)) in test [5] of 55.9.

For `COc1ccc(-c2csc(NC(=O)Cc3cccc4ccccc34)c2C(=O)O)cc1`, the call in test [1], in test [4] and in test [6] was inactive. In test [2], the fluorescence, percent of control (lower = inhibition) worked out at 27.2%. This compound came in with a GTP binding, percent of control in test [3] of 66.7%. The compound further showed a GTP binding signal, raw median fluorescence (lower = inhibition) (MCF (arbitrary fluorescence units)) in test [5] of 187.

For the compound `N#C/C(=C\c1cccnc1)c1nc2ccccc2[nH]1`, the outcome in test [1], in test [4] and in test [6] was inactive. Further, the fluorescence, percent of control (lower = inhibition) in test [2] was 32.6%. The same compound had a GTP binding, percent of control in test [3] of 82.7%. Further, in test [5], the GTP binding signal, raw median fluorescence (lower = inhibition) (MCF (arbitrary fluorescence units)) stood at 251.

As for `COc1cccc2c(SCC(=O)N/N=C/c3ccc(O)cc3O)cc(C)nc12`, the call in test [1], in test [4] and in test [6] was inactive. In test [2], this compound returned a fluorescence, percent of control (lower = inhibition) of 29.6%. This compound displayed a GTP binding, percent of control in test [3] of 62.9%. The compound also came in with a GTP binding signal, raw median fluorescence (lower = inhibition) (MCF (arbitrary fluorescence units)) in test [5] of 110.

On to `COc1cc(NS(=O)(=O)c2ccc(Nc3nc(-c4ccccc4)cs3)cc2)nc(OC)n1`, for which the compound was classed as inactive in test [1], in test [4] and in test [6]. Besides, the fluorescence, percent of control (lower = inhibition) in test [2] is 40.7%. This compound also gave a GTP binding, percent of control in test [3] of 53.3%. The same compound showed a GTP binding signal, raw median fluorescence (lower = inhibition) (MCF (arbitrary fluorescence units)) in test [5] of 138.

Regarding `O=C(CSc1ncccc1C(=O)O)c1ccc2ccccc2c1`, the compound was called inactive in test [1], in test [4] and in test [6]. The fluorescence, percent of control (lower = inhibition) in test [2] amounted to 48.7%. This compound also showed a GTP binding, percent of control in test [3] of 66.6%. Moreover, the GTP binding signal, raw median fluorescence (lower = inhibition) (MCF (arbitrary fluorescence units)) in test [5] is 0.

Take `CCOc1cc(/C=C2/SC(=S)NC2=O)ccc1OC(=O)c1ccco1`: the compound was classed as inactive in test [1], in test [4] and in test [6]. This compound gave a fluorescence, percent of control (lower = inhibition) in test [2] of 33.4%. Besides, the GTP binding, percent of control in test [3] amounted to 83.7%. Besides, the GTP binding signal, raw median fluorescence (lower = inhibition) (MCF (arbitrary fluorescence units)) in test [5] amounted to 208.

As to `COc1cc(/C=C2\SC(=Nc3ccc(O)cc3)NC2=O)cc(OC)c1O`, the compound was called inactive in test [1], in test [4] and in test [6]. Besides, in test [2], the fluorescence, percent of control (lower = inhibition) stood at 36.9%. This compound registered a GTP binding, percent of control in test [3] of 79.8%. In test [5], this compound came in with a GTP binding signal, raw median fluorescence (lower = inhibition) (MCF (arbitrary fluorescence units)) of 267.

Take `CCCOc1ccc(C(CC(=O)O)NC(=O)c2sc3ccccc3c2Cl)cc1` (stereo not given): the call in test [1], in test [4] and in test [6] was inactive. In test [2], the fluorescence, percent of control (lower = inhibition) is 28.6%. In test [3], this compound showed a GTP binding, percent of control of 78.9%. In addition, the GTP binding signal, raw median fluorescence (lower = inhibition) (MCF (arbitrary fluorescence units)) in test [5] was determined as 258.

For `O=S(=O)(Nc1cc(Sc2ncn[nH]2)c(O)c2ccccc12)c1ccccc1`, the outcome in test [1], in test [4] and in test [6] was inactive. The compound further registered a fluorescence, percent of control (lower = inhibition) in test [2] of 31.4%. The compound also yielded a GTP binding, percent of control in test [3] of 71.9%. In test [5], this compound came in with a GTP binding signal, raw median fluorescence (lower = inhibition) (MCF (arbitrary fluorescence units)) of 155.
